Screens from PubChem.
The list is not random: actives were taken first. Their share in the collection is about 3.2%.
EWS-Fli inh – EWS/Fli-driven NR0B1 reporter inhibitors, primary screen, A673 cells, NR0B1 luciferase, luminescence, MLPCN library; viability-normalised; inhibition, % at 12.6 µM; hit rate 0.67% among 350,000; AID 651661, 2012;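 active means mean inhibition of at least 50% after viability correction, with every replicate also passing that limit; inconclusive means mean reaches 50% but only one of two replicates passes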;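 further: firefly luciferase signal divided by Alamar Blue viability fluorescence both relative to DMSO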
PAX8 reporter – inhibitors of PAX8-driven TPO luciferase reporter, primary screen, RMG-I cells, single concentration; SteadyGlo, 24 h; inhibition, % at 12.6 µM; hit rate 1.2% among 360,000;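 active means mean replicate inhibition at least 60% with every replicate also reaching 60%; inconclusive means only one of the two criteria is met; inactive means mean below 60% and not all replicates reaching 60%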;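 further: luciferase light reporting Pax8 driven TPO promoter activity; plate controls were median of neutral control wells for no effect and mitoxantrone controls for full effect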
TWEAK Fn14 block – inhibitors of TWEAK-Fn14 signaling, primary screen, luciferase reporter cells, uHTS | AID 1159606, 2016 | inhibition, % at 10 µM | hit rate 2% among 360,000 | TWEAK-stimulated Fn14 reporter cells, luciferase luminescence, 8 h; in the data active means inhibition above about 50%
TROY signal inh – inhibitors of TROY-driven NF-kB signaling, primary screen, Q293 LMP1-TROYcd cells, NF-kB luciferase, uHTS; Q293 LMP1-TROYcd NF-kB luciferase reporter, 4 h; inhibition, % at 10 µM; hit rate 0.98% among 360,000;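 active means compounds whose plate-normalised and pattern-corrected inhibition of the luciferase reporter signal at the single screening dose is 50% or more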
LGR2 antag – inhibitors of bursicon-induced LGR2 CRE-luciferase signal, primary screen, cell-based, HEK293, CRE-luciferase reporter, bursicon stimulation; Drosophila bursicon receptor LGR2 (rickets); bursicon-stimulated, 4 h; inhibition, % at 9.99 µM; hit rate 0.35% among 380,000; AID 720647, 2013;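 active means drop in luminescence signal, shown as inhibition above about 50% in the replicate tests, limit read from the data, passing the limit was not always enough; inconclusive means probably only some replicates passing the limit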;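 further: agonist challenge used bursicon conditioned medium at about half maximal strength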
LMP1 NFkB inh – EBV LMP1-driven NF-kappaB luciferase reporter inhibitors, primary screen, cell-based, luminescence, single point. LMP1-induced NF-kappaB luciferase reporter cells. inhibition, % at 12.5 µM. hit rate 0.69% among 350,000. AID 504558, 2011; in the data active means inhibition above about 41%; inconclusive means no clear call, values can overlap the other calls;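 further: 0% = neutral control wells and 100% = reference inhibitor control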
Starred values were filed as active, the others as inactive; ? = inconclusive; . = not tested or not shown; ! = not confirmed by another sample.

SMILES	EWS-Fli inh	PAX8 reporter	TWEAK Fn14 block	TROY signal inh	LGR2 antag	LMP1 NFkB inh
CSc1ccc(-c2nc(CSCC(=O)N3CCOCC3)c(C)o2)cc1	.	-41.9	7.8	8.1	-6.2	-9.3
O=C(C[C@H]1CC[C@@H](NC(=O)c2ccc3c(c2)OCO3)[C@@H](CO)O1)NCc1ccc(Oc2ccccc2)cc1	.	.	.	.	-2.2	.
COC(=O)C[C@@H]1CC[C@H]2[C@@H](COC[C@@H](O)CN2C(=O)Nc2ccccc2OC)O1	3.4	-2.9	.	.	-3.4	.
CC(C)NC(=O)Nc1ccc2c(c1)C(=O)N([C@H](C)CO)C[C@H](C)[C@@H](CN(C)Cc1ccc(Cl)c(Cl)c1)OCCCC[C@@H](C)O2	-3.9	-14.0	.	.	6.0	.
COc1ccccc1NC(=O)CSc1nc2sc(C)c(C)c2c(=O)n1C	17.1	-2.6	36.5	33.9	8.5	18.2
COCC(=O)N(C)C[C@H]1Oc2ncc(Br)cc2C(=O)N([C@H](C)CO)C[C@@H]1C	-7.7	-6.6	.	.	-2.0	.
O=C(NCC1CC1)[C@@H]1N[C@@H]2c3ccc(C4=CCCCC4)c(=O)n3C[C@@H]2[C@H]1CO	-5.0	.	.	.	2.5	.
Cc1cccc(Nc2nc(NCc3ccco3)c3ccccc3n2)c1	8.8	.	85.8*	30.1	.	?
COc1cccc(C#Cc2ccc([C@H]3[C@@H](CO)N(C(=O)C4CCC4)[C@H]3C#N)cc2)c1	-26.4	71.5*	.	.	13.4	.
Cc1cc(NC(=O)C2CC(=O)N(c3ccccc3C)C2)no1 (stereo not drawn)	-1.8	-1.5	82.8*	-6.9	-5.4	-3.5
O=C(Nc1ccc(Cl)cc1)N1C[C@@H]2[C@H](c3ccccc31)[C@H](CO)N2CC1CCCCC1	-18.4	-10.3	.	.	-4.2	.
CCC(=O)N(C)C[C@@H]1Oc2cc(C#CCC(C)C)ccc2S(=O)(=O)N([C@H](C)CO)C[C@@H]1C	10.3	.	.	.	-2.8	.
c1cncc(-c2csc(-c3cccnc3)n2)c1	-9.1	-6.1	-1.5	-9.9	1.6	-7.4
O=C1N=C(N2CCCC2)S/C1=C\C=C\c1ccccc1	-36.4	-12.2	76.8*	72.4*	.	14.8
C[C@H](CO)N1C[C@H](C)[C@H](CN(C)S(=O)(=O)c2ccc(Cl)cc2)OCc2ccccc2-c2c(n(C)c3ccccc23)C1=O	9.4	87.8*!	61.8*	24.1	38.3	1.9
C[C@H]1CCCCO[C@@H](CN(C)Cc2ccncc2)[C@@H](C)CN([C@@H](C)CO)C(=O)c2cc(N(C)C)ccc2O1	-3.3	7.8	.	.	14.6	.
C=CCSc1nnc(CCCCCN2C(=O)c3cccc4cccc(c34)C2=O)o1	3.0	-2.3	18.1	16.6	7.6	58.7*
C[C@H]1CN([C@@H](C)CO)C(=O)c2cc(NS(=O)(=O)c3ccccc3)ccc2O[C@@H]1CN(C)Cc1ccc2c(c1)OCO2	2.5	-5.7	.	.	-7.6	.
COC(=O)C1=C(C)N(Cc2ccc(C(F)(F)F)cc2)C(=NCc2ccc(C(F)(F)F)cc2)NC1c1cccc(F)c1 (stereo not drawn)	56.5*	32.6	.	.	9.0	.
CN1CCN(Cc2nc3ccccc3c(=O)n2Cc2nc(-c3cccc([N+](=O)[O-])c3)cs2)CC1	-5.8	28.2	11.1	15.0	-1.0	8.8
CO[C@@H]1CN(C)C(=O)c2cc(NC(=O)c3ccccc3)ccc2OC[C@H](C)N(C)C[C@H]1C	1.6	.	.	.	-0.4	.
COc1ccc(C(=O)Oc2c(CN3CCOCC3)cc(Cl)c3cccnc23)cc1	.	.	3.1	12.6	.	4.2
COc1ccc(C(=O)Nc2ccccn2)cc1	.	.	-7.0	-2.5	.	-0.4
C[C@@H]1CN([C@@H](C)CO)C(=O)Cc2cc(NS(=O)(=O)c3ccccc3)ccc2O[C@H]1CN(C)Cc1ccc(C(=O)O)cc1	.	-19.4	.	.	-3.4	.
O=C(NC1CCCCCCC1)c1cc(COc2ccc3ncccc3c2)on1	17.5	-1.6	51.8*	31.2	.	49.2*
SMILES	EWS-Fli inh	PAX8 reporter	TWEAK Fn14 block	TROY signal inh	LGR2 antag	LMP1 NFkB inh
c1ccc(NN=C2c3ccccc3-c3ccccc32)cc1	-6.8	27.1	-15.6	-25.1	-18.3	-9.3
CCCCN(CC)Cc1ccc(CNC(=S)Nc2ccc(C)cc2Cl)o1	20.6	-9.8	73.9*	42.1	2.0	9.3
O=C(Nc1ccc(S(=O)(=O)N2CCCCC2)cc1)c1ccc(CN2CCOCC2)cc1	.	.	68.3*	52.7*	.	4.7
CCOC(=O)c1c(C)oc2c1c(C(c1cccnc1)N1CCOCC1)c(O)c1ccccc12 (stereo not drawn)	.	.	98.2*	-9.2	.	5.0
Cc1noc(C)c1NC(=O)Nc1ccc2c(c1)C(=O)N([C@H](C)CO)C[C@H](C)[C@H](CN(C)S(=O)(=O)c1ccc(F)cc1)O2	0.5	2.5	.	.	-26.9	.
O=C(Nc1ccccc1)N[C@@H]1CC[C@H](CCNS(=O)(=O)c2ccccc2F)O[C@H]1CO	0.5	-12.0	.	.	-7.0	.
CCOc1ccc(/C=C2\SC(=S)N(CCC(=O)O)C2=O)cc1	72.8*	-5.6	86.4*	57.8*	-37.2	47.4*
C=C1CC2(OC1=O)c1ccccc1CCc1ccccc12	52.2*	71.3*	34.0	50.9*	75.9*	26.7
CC[C@]12c3[nH]c4ccc(Cl)cc4c3CCN1C(=O)[C@@H](CC(=O)NC/C=C(\C)CCC=C(C)C)C[C@@H]2C(=O)N1CCN(C(=O)C2CC2)CC1	8.1	74.7*	43.8	37.9	2.5	2.4
COc1ccc(C(=O)/C(C#N)=N/Nc2cccc([N+](=O)[O-])c2)cc1	62.0*	30.5	60.0*	59.3*	-17.7	14.9
COc1ccc(C(=O)Nc2nnc(SCC(=O)NCc3ccco3)s2)c(OC)c1	.	4.4	75.1*	43.2	?	22.9
O=C(c1ccc(S(=O)(=O)Cc2cc(F)ccc2F)c([N+](=O)[O-])c1)N1CCCC1	20.7	31.5	45.6	16.8	20.9	-0.5
COc1ccc2c3c(n(C)c2c1)[C@H](CO)NCC31CCN(Cc2ccc(-c3ccccn3)cc2)CC1	10.2	.	.	.	-2.3	.
C[C@@H]1CN([C@H](C)CO)C(=O)c2cccc(NC(=O)C3CCCCC3)c2O[C@H]1CN(C)CC1CC1	7.3	.	.	.	13.0	.
Clc1ccc2nnc(Cl)n2n1	7.5	20.9	-14.9	9.7	-21.2	-4.7
COC(=O)Nc1sc2c(c1C(=O)NCc1ccco1)CCC2	8.9	.	2.4	1.1	8.8	2.3
CCc1sc(C(=O)Nc2ncccc2O)cc1C	.	11.9	41.4	18.9	45.2	52.0*
CN1N=C(C(C)(C)C)CSC1=Nc1ccc(F)cc1	-20.2	-22.8	66.4*	-9.8	-17.4	-7.4
COc1ccc(-c2c(C)nn3c(N)c(C#N)cnc23)cc1OC	-22.2	4.2	50.4*	-5.8	.	-6.1
CCN1/C(=C/C=C/c2sc3ccccc3[n+]2CC)Sc2ccccc21	.	.	96.0*	53.3*	.	50.2*
